Source: PubChem BioAssay (National Center for Advancing Translational Sciences (NCATS))
VDR inhibitor: vitamin D3 receptor (human) inhibition. P11473. Potency, µM, for the others: max response, negative = inhibition, hits mostly inhibitors. actives 0.93% (n = 400,000). VDR-SRC2-3 peptide fluorescence polarization, 2 h
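Reagent solutions, kept cold and dark, are dispensed first; compounds are then pinned in at 23 nl, plates briefly spun, and incubated 2 h at ambient temperature. Inhibition of VDR–SRC2-3 peptide binding is read by fluorescence polarization.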
DT40 TDP1 CPT: growth inhibition of DT40 Tdp1-/-;hTDP1 cells with camptothecin (screen for TDP1 inhibitors). AID 686979. actives 12% (n = 420,000). Potency, µM (top dose mostly 46.2 µM), for inactives: at the highest dose activity change, negative = growth inhibition, usual class: inhibitors. chicken DT40 Tdp1-/-;hTDP1 cells + 20 nM CPT, ATP luminescence, 48 h; note: nearly all actives have a fitted effect of over 55% in size
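Chicken DT40 Tdp1-/- cells stably complemented with human TDP1 were seeded at 400 cells/well in medium containing 20 nM camptothecin, exposed to pin-transferred compounds, and grown at 37 °C for at least 48 hr. Viability was read as ATP luminescence.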
GCN5L2 inh: inhibitors of human GCN5L2 histone acetyltransferase. Potency, µM (highest dose often 58.9 µM), for the others: at the highest dose activity change, negative = inhibition, actives largely listed as inhibitors. AID 504327. GCN5L2 HAT assay, ThioGlo1 CoA-SH fluorescence. Q92830. actives 0.21% (n = 390,000)
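GCN5L2 (20 nM) in 50mM HEPES pH 7.5, 0.1mM EDTA, 0.01% Tween-20 preincubated 15 min with compounds at room temperature. Reaction started with H3(1-25) 75uM, acetyl-CoA 70uM, ThioGlo1 50uM; CoA-thiol fluorescence (Ex340/Em540) read at 0 and 20 min.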
TDP1 cell noCPT: qHTS for Inhibitors of human tyrosyl-DNA phosphodiesterase 1 (TDP1): qHTS in cells in absence of CPT; DT40 Tdp1-/- hTDP1 cells, no CPT, ATP luminescence, 48 h; Potency, µM (highest dose often 46.2 µM), for the others: top-dose activity change, negative = growth inhibition, usual class: inhibitors; actives 15% (n = 420,000); AID 686978, 2013; note: nearly all actives have a fitted effect of over 55% in size
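Chicken DT40 Tdp1-/- cells stably complemented with human TDP1 were seeded at 400 cells/well with DMSO in place of 20 nM camptothecin. After compound pinning, cells grew at least 48 hr at 37 °C; viability read by CellTiter-Glo luminescence.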
PLK1 PBD block: blocks phosphopeptide binding to human PLK1 polo-box domain; P53350; Plk1 PBD binding of FITC phosphopeptide, fluorescence polarization; Potency, µM, inactives show max response, negative = inhibition, most hits filed as inhibitors; actives 2.8% (n = 360,000); note: series mostly up to about 57 µM; nearly all actives have a fitted effect of over 65% in size
TDP1 inh: blocks human tyrosyl-DNA phosphodiesterase 1. Q9NUW8. recombinant TDP1, AlphaScreen DNA substrate cleavage. Potency, µM (doses to about 130 µM), inactives show at the highest dose activity change, negative = inhibition, usual class: inhibitors. actives 0.28% (n = 350,000). AID 485290; note: nearly all actives have a fitted effect of over 40% in size
Target sequence (Q9NUW8 whole entry, looked up): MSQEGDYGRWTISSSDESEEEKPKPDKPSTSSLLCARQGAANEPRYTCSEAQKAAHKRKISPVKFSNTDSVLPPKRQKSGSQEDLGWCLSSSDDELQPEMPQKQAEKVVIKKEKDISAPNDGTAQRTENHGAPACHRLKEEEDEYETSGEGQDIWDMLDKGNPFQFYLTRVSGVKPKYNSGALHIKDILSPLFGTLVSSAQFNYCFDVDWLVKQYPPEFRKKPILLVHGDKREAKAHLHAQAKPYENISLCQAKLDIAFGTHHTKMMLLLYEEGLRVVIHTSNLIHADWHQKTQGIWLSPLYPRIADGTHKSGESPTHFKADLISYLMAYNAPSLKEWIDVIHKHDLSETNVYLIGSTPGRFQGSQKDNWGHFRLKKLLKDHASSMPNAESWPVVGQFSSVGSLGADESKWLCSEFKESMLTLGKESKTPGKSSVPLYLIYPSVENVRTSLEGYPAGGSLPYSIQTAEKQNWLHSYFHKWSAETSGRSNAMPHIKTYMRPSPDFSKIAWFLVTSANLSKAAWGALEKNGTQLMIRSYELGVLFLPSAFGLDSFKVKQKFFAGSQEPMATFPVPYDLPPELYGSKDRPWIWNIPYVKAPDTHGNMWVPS
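Tdp1 1 nM final; 15 min RT w/ cpd; substrate 15 nM, 5 min; beads 10 ug/ml, 10 min; AlphaScreen read. Neg ctrl: no enzyme.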
Active calls of the source: *; ? = inconclusive; . = no result given; [ ] = dose if it differs, or a comment. The list is not random: actives were taken first. Their share in the collection is about 18%. Calls come from the whole dose curve; as a rule, active = well fitted curve in the direction sought with a large enough effect; inconclusive = small, poorly fitted or top-dose-only effect, or another doubt; inactive = no such curve, though single readings can be large; an effect the other way counts as inactive or inconclusive. % is set by controls: 0 for no effect and ±100 for the full control effect; potency is the fitted concentration of half-maximal effect.

SMILES	VDR inhibitor	DT40 TDP1 CPT	GCN5L2 inh	TDP1 cell noCPT	PLK1 PBD block	TDP1 inh
CCn1nc(C)c(CN2CCCC(CNS(=O)(=O)c3ccc(OC)cc3)C2)c1C (centres undefined)	12%	21µM*	-1%	?	1%	6%
CCN(CC)S(=O)(=O)c1cccc(C(=O)Nc2cc(C)on2)c1	-8%	4%	-7%	5%	-3%	.
O=C(OCc1cccc(C(F)(F)F)c1)c1ccc[nH]c1=O	2%	8%	-5%	0%	-9%	9%
CCOc1ccc(-c2cccc(NS(=O)(=O)c3ccccc3C(F)(F)F)c2)nn1	24%	?	-3%	26µM*	.	4%
O=C(CN1C(=O)NC2(CCCC2)C1=O)NC(c1ccccc1)c1ccccc1	-1%	?	-6%	16µM*	-9%	-1%
CCCCNC(=O)c1nc(-c2ccccc2)oc1-c1ccc(Cl)cc1	.	?	.	?	1%	.
CCOc1ccccc1C(=O)NC(C(=O)Nc1cccnc1)C(C)C (centres undefined)	-24%	6%	-2%	6%	2%	8%
COc1cccc(Cn2cnc3c2c(=O)n(C)c(=O)n3C)c1	-8%	12µM*	1%	12µM*	.	0%
O=C(N/N=C/c1ccc(-c2ccccc2Cl)o1)c1ccccc1	-18%	15µM*	-4%	18µM*	-13%	5%
COc1ccccc1[C@]1(C)ON(c2ccccc2C(F)(F)F)C1=O	-10%	26µM*	-25%	?	-2%	-16%
CC1CCCN(C(=O)c2cc3c(=O)n(C)c4ccccc4c3s2)C1 (centres undefined)	-6%	-4%	-3%	0%	.	2%
CC(=O)N1CCN(c2ccccc2NC(=O)COc2cc(C)ccc2C(C)C)CC1	-3%	?	-5%	?	-7%	6%
Fc1ccc(-c2nc3c4ccccc4ccn3c2Cc2cccc(Cl)c2)cc1	.	16µM*	.	16µM*	16%	.
O=C(CCl)c1ccc2c(c1)CCN2C(=O)C1CC1	.	.	14%	.	.	0%
NNS(=O)(=O)c1ccc(N2CCCC2=O)c([N+](=O)[O-])c1	?	-9%	-4%	-22%	27µM*	-9%
Cc1c(/C=N\NC(=O)c2csc3ccccc23)cnn1C	8%	?	-4%	?	-6%	3%
CCOc1ccc(N(CC)C(=O)c2cc3c(s2)-c2ccccc2OC3)cc1	-14%	?	-8%	?	.	2%
O=C(NC1CCSC1=O)c1ccc(Oc2cccc(C(F)(F)F)c2)nc1 (centres undefined)	-7%	-25%	0%	?	21µM*	-3%
COc1ccc(C)cc1NC(=O)CNC(c1ccccc1)c1ccc(C)cc1 (centres undefined)	12%	3.3µM*	-26%	3.3µM*	5%	.
c1cnc2nc3c4ccccc4c4ccccc4c3nc2c1	14%	?	.	15µM*	-7%	.
COc1cc(OC)cc(C(=O)N2c3ccc(F)cc3CCC2C)c1 (centres undefined)	1%	10µM*	4%	12µM*	-2%	3%
COc1ccccc1C(=O)Nc1c(C(=O)NC(C)(C)C)oc2ccccc12	7%	?	-11%	23µM*	.	-4%
CCOc1ccc(NC(=O)CC2C(=O)N(c3ccccc3)C(=O)N2Cc2ccco2)cc1 (centres undefined)	-5%	-4%	-12%	-16%	-8%	2%
COc1ccc(N2CCN(C(=O)CSc3nc(-c4ccccc4)no3)CC2)cc1	4%	-3%	-7%	-16%	.	3%
CC(=O)Nc1ccc(S(=O)(=O)CC(=O)CS(=O)(=O)c2ccc(NC(C)=O)cc2)cc1	.	-8%	.	?	-19%	.
SMILES	VDR inhibitor	DT40 TDP1 CPT	GCN5L2 inh	TDP1 cell noCPT	PLK1 PBD block	TDP1 inh
Cc1ccc(NC(=O)CN2CCSc3ccc(S(=O)(=O)N4CCCC4)cc32)cc1	18%	.	-16%	.	.	5%
COC(=O)c1ccc(OCC(O)CN2CCc3cc(OC)c(OC)cc3C2c2ccccc2)cc1 (centres undefined)	2%	5.8µM*	-8%	5.8µM*	-2%	0%
CN(Cc1ccccc1)C1(CNC(=O)CCC(F)(F)F)Cc2ccccc2C1	-3%	?	2%	?	-5%	.
O=C(Nc1ccccc1)C1COc2ccccc2O1 (centres undefined)	1%	-22%	-6%	-1%	-14%	3%
O=C(Nc1cccc(Cl)c1)Nc1nc(-c2ccccc2)cs1	-11%	?	-3%	?	0%	5%
Cc1ccccc1Nc1c(-c2cccnc2)nc2ccc(Br)cn12	-21%	15µM*	-2%	?	0%	6%
CC(=O)Oc1ccc(Cn2c(C)c(C(=O)NCc3ccccc3C(F)(F)F)sc2=O)cc1	.	?	.	?	-7%	.
CSCC[C@H](NC(=O)[C@H](CC(C)C)NC(=O)[C@@H]1CCCN1C(=O)[C@H](Cc1ccccc1)NC(=O)[C@H](Cc1ccccc1)NC(=O)[C@H](CCC(N)=O)NC(=O)[C@H](CCC(N)=O)NC(=O)[C@@H]1CCCN1C(=O)[C@H](CCCCN)NC(=O)[C@@H]1CCCN1C(=O)[C@@H](N)CCCN=C(N)N)C(N)=O	2%	.	14%	.	.	5%
O=C(CSc1nnc(SCc2ccccc2)s1)N/N=C/c1c[nH]c2ccccc12	11%	2%	-7%	-18%	-13%	10µM*
CCn1c(SCC(=O)N2CCOCC2)nc2sc3c(c2c1=O)CCCC3	7%	?	-2%	18µM*	-9%	6%
O=C(Nc1nnc(C2CC2)s1)c1cc([N+](=O)[O-])ccc1N1CCCCC1	-2%	?	-6%	?	-7%	4%
CCC(Sc1nnc(-c2ccc(C)c(Cl)c2)n1CC)C(=O)Nc1nccs1 (centres undefined)	-11%	18µM*	-4%	15µM*	-17%	5%
N#Cc1ncc(-c2ccc3c(c2)OCCOCCOCCOCCO3)nc1C#N	-11%	5.8µM*	-3%	4.6µM*	-9%	3%
CC1CC(C)CN(C(=O)Cn2cc(C=O)c3ccccc32)C1 (centres undefined)	-13%	0%	-2%	13%	-10%	0%
COc1ccc(NC(=O)CCc2nc(-c3ccc(C)cc3)no2)cc1Cl	2%	16µM*	0%	16µM*	12%	-4%
CC(C)CNC(=O)COc1ccc(Sc2ccc(OCC(=O)NCC(C)C)cc2)cc1	-11%	?	4%	1.6µM*	-1%	-3%
O=C(CSC1=Nc2ccccc2C2CC=NN12)Nc1ccc(F)c(F)c1F (centres undefined)	-15%	?	-6%	5%	?	0%
